# Measurements: article PMC8384837, “Expanding the binding specificity for RNA recognition by a PUF domain”
# Tests used:
# Assay in all cases: yeast three-hybrid, YBZ-1, SC-Leu-His + 0.5 mM 3-AT, 4 days
# Conditions in all cases: tags: N-Gal4 AD-HA kept; label: inside an RPR1-promoter hybrid RNA with tandem MS2 sites; ssRNA
# PUM1 PUF domain R4-TPT = PUM1 PUF domain R4-TPT (Homo sapiens, UniProt Q14671 828-1176, N971T;H972P;Q975T)
# Procedure, shortened: (§1)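 Pumilio-1 PUF domain libraries, randomized (NNK) at the three base-contacting residues of each repeat, were co-expressed with matching RNA elements from a centromeric plasmid in strain YBZ-1 (LexA–MS2 coat fusion, HIS3 reporter). Transformants were plated on SC-Leu (input) and SC-Leu-His + 0.5 mM 3-AT (selection) for four days, and repeat regions were PCR-amplified and Illumina-sequenced. The interaction score is the log2 change in variant frequency from input to selection, with pseudocount 1 where absent.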
# PUM1 PUF domain R4-GQR = PUM1 PUF domain R4-GQR (Homo sapiens, UniProt Q14671 828-1176, N971G;H972Q;Q975R)
# Procedure, shortened: as §1
# PUM1 PUF domain R1-SKS = PUM1 PUF domain R1-SKS (Homo sapiens, UniProt Q14671 828-1176, R864K;Q867S)
# Procedure, shortened: as §1
# PUM1 PUF domain R6-AWS = target: T1, PUM1 PUF domain R6-AWS (Homo sapiens, UniProt Q14671 828-1176, N1043A;Y1044W;Q1047S)
# T1 sequence: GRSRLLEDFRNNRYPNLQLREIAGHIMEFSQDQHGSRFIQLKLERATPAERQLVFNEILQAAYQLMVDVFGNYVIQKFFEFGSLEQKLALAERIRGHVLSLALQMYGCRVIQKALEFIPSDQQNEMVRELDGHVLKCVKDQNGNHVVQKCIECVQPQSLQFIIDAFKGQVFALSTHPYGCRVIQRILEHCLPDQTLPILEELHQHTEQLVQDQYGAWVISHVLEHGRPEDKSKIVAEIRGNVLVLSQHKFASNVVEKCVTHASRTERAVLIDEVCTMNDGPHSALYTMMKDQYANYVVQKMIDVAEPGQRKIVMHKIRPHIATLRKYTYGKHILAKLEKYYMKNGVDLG
# Procedure, shortened: as §1
# PUM1 PUF domain R8-TYN = PUM1 PUF domain R8-TYN (Homo sapiens, UniProt Q14671 828-1176, N1122T;Q1126N)
# Procedure, shortened: as §1
# PUM1 PUF domain R3-DHS = PUM1 PUF domain R3-DHS (Homo sapiens, UniProt Q14671 828-1176, C935D;R936H;Q939S)
# Procedure, shortened: as §1
# PUM1 PUF domain R5-GAR = PUM1 PUF domain R5-GAR (Homo sapiens, UniProt Q14671 828-1176, C1007G;R1008A;Q1011R)
# Procedure, shortened: as §1
# PUM1 PUF domain R8-RYT = PUM1 PUF domain R8-RYT (Homo sapiens, UniProt Q14671 828-1176, N1122R;Q1126T)
# Procedure, shortened: as §1
# PUM1 PUF domain R4-CGC = PUM1 PUF domain R4-CGC (Homo sapiens, UniProt Q14671 828-1176, N971C;H972G;Q975C)
# Procedure, shortened: as §1
# PUM1 PUF domain R2-TFG = PUM1 PUF domain R2-TFG (Homo sapiens, UniProt Q14671 828-1176, N899T;Y900F;Q903G)
# Procedure, shortened: as §1
sequence,measurement,setting,value
GGCUAGAACUAGUGGAUCCCCCGGCGCCCGGCGGCUCGAGCCCGGGUAAGUGUACAUAGUCUGCAUGCCGCCGGGCGCCAUGCCUGCAGGUCGACUCUAGAAAACAUG,binding signal,PUM1 PUF domain R4-TPT,3.15 log2 enrichment (interaction score)
same,binding signal,PUM1 PUF domain R4-GQR,2.32 log2 enrichment (interaction score)
GGCUAGAACUAGUGGAUCCCCCGGCGCCCGGCGGCUCGAGCCCGGGUAAGUGUAAAUCGUCUGCAUGCCGCCGGGCGCCAUGCCUGCAGGUCGACUCUAGAAAACAUG,binding signal,PUM1 PUF domain R1-SKS,1.17 log2 enrichment (interaction score)
GGCUAGAACUAGUGGAUCCCCCGGCGCCCGGCGGCUCGAGCCCGGGUAAGUGAAAAUAGUCUGCAUGCCGCCGGGCGCCAUGCCUGCAGGUCGACUCUAGAAAACAUG,binding signal,PUM1 PUF domain R6-AWS,5.94 log2 enrichment (interaction score)
GGCUAGAACUAGUGGAUCCCCCGGCGCCCGGCGGCUCGAGCCCGGGUAAGUGUAAAUUGUCUGCAUGCCGCCGGGCGCCAUGCCUGCAGGUCGACUCUAGAAAACAUG,binding signal,PUM1 PUF domain R1-SKS,2.64 log2 enrichment (interaction score)
GGCUAGAACUAGUGGAUCCCCCGGCGCCCGGCGGCUCGAGCCCGGGUAAGCGUAAAUAGUCUGCAUGCCGCCGGGCGCCAUGCCUGCAGGUCGACUCUAGAAAACAUG,binding signal,PUM1 PUF domain R8-TYN,2.62 log2 enrichment (interaction score)
GGCUAGAACUAGUGGAUCCCCCGGCGCCCGGCGGCUCGAGCCCGGGUAAGUGUAAAUAGUCUGCAUGCCGCCGGGCGCCAUGCCUGCAGGUCGACUCUAGAAAACAUG,binding signal,PUM1 PUF domain R3-DHS,3.1 log2 enrichment (interaction score)
same,binding signal,PUM1 PUF domain R5-GAR,1.64 log2 enrichment (interaction score)
same,binding signal,PUM1 PUF domain R4-TPT,2.59 log2 enrichment (interaction score)
same,binding signal,PUM1 PUF domain R8-RYT,2.86 log2 enrichment (interaction score)
same,binding signal,PUM1 PUF domain R4-CGC,3.48 log2 enrichment (interaction score)
GGCUAGAACUAGUGGAUCCCCCGGCGCCCGGCGGCUCGAGCCCGGGUAAGUGUCAAUAGUCUGCAUGCCGCCGGGCGCCAUGCCUGCAGGUCGACUCUAGAAAACAUG,binding signal,PUM1 PUF domain R5-GAR,5.42 log2 enrichment (interaction score)
GGCUAGAACUAGUGGAUCCCCCGGCGCCCGGCGGCUCGAGCCCGGGUAAGUGUAAAAAGUCUGCAUGCCGCCGGGCGCCAUGCCUGCAGGUCGACUCUAGAAAACAUG,binding signal,PUM1 PUF domain R2-TFG,4.09 log2 enrichment (interaction score)
GGCUAGAACUAGUGGAUCCCCCGGCGCCCGGCGGCUCGAGCCCGGGUAAGUGUUAAUAGUCUGCAUGCCGCCGGGCGCCAUGCCUGCAGGUCGACUCUAGAAAACAUG,binding signal,PUM1 PUF domain R5-GAR,2.98 log2 enrichment (interaction score)
